{"source": "PubChem BioAssay AID2284189", "about": "(EPA ToxCast)", "note": "The source made the active and inactive calls. Rule for the calls: active = hit-call score of the fitted dose curve at least 0.9, where 1 is the maximum; inactive = score below 0.9."}
{"target": "rat Glutamate (Kainate, Non-Selective), conducted at France lab site, Grik1 (gene 29559) (UniProt P22756)", "sequence (P22756 whole entry, looked up)": "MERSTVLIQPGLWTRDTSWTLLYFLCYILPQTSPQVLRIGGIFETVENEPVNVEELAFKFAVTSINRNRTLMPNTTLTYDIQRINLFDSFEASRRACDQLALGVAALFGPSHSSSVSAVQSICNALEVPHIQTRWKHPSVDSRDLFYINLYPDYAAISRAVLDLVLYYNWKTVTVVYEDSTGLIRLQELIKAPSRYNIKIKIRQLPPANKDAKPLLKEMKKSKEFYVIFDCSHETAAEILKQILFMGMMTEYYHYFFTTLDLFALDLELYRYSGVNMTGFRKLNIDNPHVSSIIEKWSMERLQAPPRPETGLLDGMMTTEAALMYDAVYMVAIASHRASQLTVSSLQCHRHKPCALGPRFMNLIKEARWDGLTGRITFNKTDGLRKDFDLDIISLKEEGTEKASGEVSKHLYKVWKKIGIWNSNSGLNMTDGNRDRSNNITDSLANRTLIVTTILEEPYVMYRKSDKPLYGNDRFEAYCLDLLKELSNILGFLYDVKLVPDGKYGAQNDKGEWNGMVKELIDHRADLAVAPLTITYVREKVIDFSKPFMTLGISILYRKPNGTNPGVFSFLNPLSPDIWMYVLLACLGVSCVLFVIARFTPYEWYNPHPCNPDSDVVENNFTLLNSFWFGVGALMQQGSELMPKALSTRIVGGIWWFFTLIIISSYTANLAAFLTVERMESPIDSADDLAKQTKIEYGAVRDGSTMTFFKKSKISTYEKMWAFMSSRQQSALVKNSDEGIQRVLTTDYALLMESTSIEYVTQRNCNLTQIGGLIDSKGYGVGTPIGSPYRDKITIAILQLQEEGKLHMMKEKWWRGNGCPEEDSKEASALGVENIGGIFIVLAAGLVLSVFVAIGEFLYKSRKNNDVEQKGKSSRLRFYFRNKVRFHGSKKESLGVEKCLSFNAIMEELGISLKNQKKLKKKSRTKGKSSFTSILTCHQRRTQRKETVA", "test": "ERF_FR_LGIC_rGRIK1: Eurofins (ERF) Ion Channel [3H] Kainic acid Binding LeadHunter Assay for rat Glutamate (Kainate, Non-Selective), conducted at France lab site", "procedure": "ERF_FR_LGIC_rGRIK1 is a biochemical, single-readout assay that uses extracted gene-proteins in a cell-free assay. Measurements were taken 1 hour after chemical dosing in a 96-well plate. See Glutamate (Kianate, Non-Selective) Rat Ion Channel [3H]- Kainic acid Binding Assay, Cerep.ERF_FR_LGIC_rGRIK1 is an assay component calculated from the ERF_FR_LGIC_rGRIK1 assay. It is designed to measure radioligand binding using a type of binding reporter as detected by scintillation counting with radiometry technology.Data from the assay component ERF_FR_LGIC_rGRIK1 was analyzed at the assay endpoint, ERF_FR_LGIC_rGRIK1, in the positive analysis fitting direction relative to DMSO as the negative control and baseline of activity. Using a type of binding reporter, loss-of-signal activity can be used to understand changes in binding as they relate to gene GRIK1. To generalize the intended target to other relatable targets, this assay endpoint is annotated to the ion channel intended target family, where the subfamily is ligand-gated (glutamate, Ionotropic).\nGlutamate kainite receptor containing membranes are prepared from brain cortices from male Wistar rats in Tris-HCl buffer pH 7.4. A 10 mg aliquot is incubated with 5 nM [3H]Kainic acid for 60 minutes at 4C. […] Membranes are filtered and washed, the filters are then counted to determine [3H]Kainic acid specifically bound."}
{"compound": "O=C(/C=C/c1ccc(O)cc1)CC(=O)/C=C/c1ccc(O)cc1", "AC50": "2.87 µM (active)"}
